Pf Dd2 growth: inhibitors of Plasmodium falciparum Dd2 growth; hit rate 4.3% among 120,000; Potency, µM (top dose mostly 28.9 µM), for inactives: at the highest dose activity, negative = inhibition, hits mostly inhibitors; P. falciparum Dd2 growth, SYBR Green, 72 h; AID 1347417; active means well fitted inhibition curve with a large enough effect;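 further: plate controls were DMSO vehicle for no effect and reference drug for full effect; nearly all actives have a fitted effect of over 65% in size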
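Readout: SYBR Green fluorescence, 485 nm excitation, 535 nm emission, after ~16 h lysis at 37C. Before that, Dd2-infected red cells (2.5% hematocrit) grew 72 h with compound, 29 uM top final concentration.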
Numbers without * were called inactive; i = inactive; [ ] = another dose, or the depositor's remark. The sample as a whole holds a higher share of hits than the screen did. Potency means the concentration at half of the fitted maximal effect.

SMILES	Pf Dd2 growth
Cc1cnc(C2CC2)n1CCNC(=O)C1CCN1C1CCCCC1 (stereo not drawn)	-1%
CCc1ccc(NC(=O)Cn2c(=O)n(CCCC(=O)NCc3ccccc3Cl)c(=O)c3ccccc32)cc1	-28%
Cc1cc(OCCn2cc(C(=O)c3ccco3)c3ccccc32)ccc1Cl	1.1µM*
CCc1cccc(-n2c(=O)c3cccnc3n2CC(=O)Nc2ccccc2C(=O)OC)c1	49%[5.79 µM]
Cc1ccc(N(Cc2cccs2)C(=O)Nc2cccc(Cl)c2)cc1	-9%
Cc1ccc(CN2CCCc3nc(C)nc(-c4ccc(O)cc4)c3C2)cc1	2.8µM*
Cc1ccc(CNC(=O)C2(C)CCCCC(=O)N2)cc1 (stereo not drawn)	i
CNC(=O)c1noc(CN2CCCC(CCc3ccccc3C(F)(F)F)C2)n1 (stereo not drawn)	-26%
COc1ccc(C(=O)N2[C@H]3CC[C@@H]2c2cnc(-c4ccc(F)cc4)nc2C3)cc1F	i
O=C(Cc1ccsc1)N1CC(c2noc(COc3ccccc3)n2)C1	i
Cc1nc2c(c(-c3ccc(Cl)cc3)n1)CCN(C(=O)Nc1ccccc1)CC2	i
NCCn1cc(C(=O)NCc2noc(Cc3ccccc3)n2)nn1	0%
CN1CCN(Cc2nc(C3(O)CCN(CC4CCCCC4)CC3)cs2)CC1	10µM*
COc1cccc(NC(=O)N[C@H]2C[C@@H](C(=O)N[C@@H](CC(C)C)C(N)=O)N(C(=O)CC(C)(C)C)C2)c1	i
O=C1NC(=NC2CCCCC2)C2(CCN(Cc3cccnc3)C2)N1c1cccnc1 (stereo not drawn)	-4%
COc1ccccc1C1C(C(N)=O)=C(C)Nc2nc(SCc3ccccc3F)nn21 (stereo not drawn)	-2%
COc1ccc(N(C)C(=O)c2c(C)oc3c2CN(Cc2ccc(F)cc2)CC3)cc1	13µM*
O=C(c1ccc(C(F)(F)F)cc1)N1CCC2(C1)C(=O)N(c1ccccc1)c1ccccc12 (stereo not drawn)	10µM*
CCC(=O)N1CCc2c(C(=O)Nc3ccc(OC)cc3OC)cccc21	-21%
CC(=O)N1CCC(c2nn(-c3ccc(F)cc3)c(=O)[nH]2)CC1	-10%[44.1 µM]
O=C(C[C@@H]1O[C@H](CNS(=O)(=O)c2ccccc2)[C@@H](O)[C@H]1O)N1CCN(c2ccccc2)CC1	i
CCOC(=O)c1nc(Nc2ccccc2OC)c2ccccc2n1	39%
Cc1ccc(C)c(NC(=O)c2ccc3c(c2)CCN3S(=O)(=O)c2ccccc2)c1	-19%
CCC(C(=O)N1CCN(c2ccccc2)CC1)n1c(C)c2cnn(-c3ccccc3)c(=O)c2c1C (stereo not drawn)	11µM*
COc1ccc(CN2CCC(CO)(CN3CCCC3)CC2)cc1OC	-14%
SMILES	Pf Dd2 growth
O=C1CC2(CCN(Cc3ccc(F)cc3)CC2)Oc2ccccc2N1	i
O=[S+]1([O-])NCC2(CCN(Cc3ccc(C(F)(F)F)cc3)C2)Oc2ccncc21 (stereo not drawn)	-10%
CC(c1cccc(-c2cccc(C(=O)N(C)C)n2)c1)N1CCCC1 (stereo not drawn)	-8%
Cc1ccc(S(=O)(=O)c2nnn3c2nc(NC2CCCCC2)c2sccc23)cc1	-5%
CCOc1ccc(CNC(=O)CCn2cccn2)cc1OC	7%
Cc1cccc(C)c1NS(=O)(=O)c1ccc(NS(=O)(=O)c2ccc3c(c2)OCCO3)cc1	37%
Cc1ccccc1NC(=O)c1c(NC(=O)c2ccncc2)sc2c1CCC(C(C)(C)C)C2 (stereo not drawn)	5.6µM*
CC[C@@H]1[C@@H](NC(=O)c2cc(C)nc3c2c(=O)[nH]c(=O)n3C)[C@@H]2CCO[C@H]12	-8%
COc1ccc(-c2onc(C)c2C)cc1S(=O)(=O)NCc1ccc(Br)cc1	24%
O=C1Nc2ccccc2C12CCN(Cc1cccnc1)C2 (stereo not drawn)	-21%[44.1 µM]
Cc1ccc(CNc2ccc(-c3nc(-c4ccncc4)no3)cc2[N+](=O)[O-])cc1	-9%
COc1ccc(-c2cnc(C)o2)cc1S(=O)(=O)Nc1ccc(OC(F)(F)F)cc1	13%
O=C(NCc1ccc(F)cc1)C1CCc2nnc(C3CCN(C(=O)Nc4ccc(Cl)cc4)CC3)n21 (stereo not drawn)	-16%
Cn1ccnc1-c1cn(CCOCc2ccccc2)nn1	-1%
CSCCC(=O)N1CCCC(CCc2ccccc2F)C1 (stereo not drawn)	-9%
COc1ccc(OC)c(CNC(=O)C2(CCO)CC23CCOCC3)c1 (stereo not drawn)	4%
CCNC(=O)NC[C@H]1C[C@@H]2CCN1C[C@@H]2c1cc(-c2ccc(OC)c(OC)c2)nc(C)n1	-20%
COc1ccc(Nc2cc3c(cn2)CN(CCc2ccccc2)CCN3)cn1	-5%[44.1 µM]
CCCCN(CCCNC(=O)CN1N=C(c2ccccc2)CCC1=O)c1ccccc1	38%
O=C(C1CCc2ncc(-c3ccc(F)cc3)n2C1)N1CCOCC1 (stereo not drawn)	-3%
CC(C)C[C@H](NC(=O)[C@@H]1C[C@H](NC(=O)c2cccn2C)CN1C(=O)c1cccn1C)C(N)=O	-2%
CCn1cc(S(=O)(=O)c2ccccc2)c(=O)c2cc(F)c(F)cc21	i
O=C(c1cccc(F)c1)N1CCOc2ccc(CN3CCc4ccccc4C3)cc2C1	7.9µM*
CC(C)(C)NC(=O)Nc1ccc([C@H]2OCC(=O)N(Cc3ccc(F)cc3)[C@@H]2CO)cc1	i
O=C(NC1CC(c2nnc(CO)n2C2CC2)C1)c1n[nH]c2c1COCC2 (stereo not drawn)	-14%
SMILES	Pf Dd2 growth
COc1ccc(-c2cc(C(=O)Oc3cccc(C)c3)c3cc(C)ccc3n2)cc1	43%
CC(C)N(Cc1ccccc1)C(=O)C1CCCN(c2ncnc3onc(-c4ccc(F)cc4)c23)C1 (stereo not drawn)	8.9µM*
CCn1c(C2CCN(S(=O)(=O)c3ccc(OC)c(OC)c3)CC2)nn(C)c1=O	18%
COC(=O)c1cncc(N2CCCC3(CCC(=O)N(Cc4ccccc4)C3)C2)n1 (stereo not drawn)	6%
COc1ccc(CC(=O)Nc2ccc([C@H]3OCC(=O)N(Cc4ccccc4)[C@@H]3CO)cc2)cc1	i
O=C(CCCn1c(=O)c2cccn2c2cccnc21)Nc1ccccc1Br	-19%
CC(C)CC(=O)NC1CCCc2c1[nH]c1c(Cl)cccc21 (stereo not drawn)	-22%
COc1ccc(CNC[C@H]2C[C@@H]3CCN2C[C@@H]3c2cc(-c3ccc(F)cc3)nn2C)cc1	13µM*
O=C(Cn1ccn2nc(-c3ccc(F)cc3)c(CO)c2c1=O)NCc1ccccc1	-5%
Cc1cccc(Cn2c(SCc3ccc(C(=O)NCc4ccccc4F)cc3)nc3ccncc32)c1	11µM*
CN(C)c1ccc(CN2CCNc3cc(Nc4ccccc4)ncc3C2)cc1	5.6µM*
COc1ccccc1-c1cc([C@H]2CN3CC[C@H]2C[C@@H]3COC(=O)Nc2ccc(C(C)C)cc2)nc(C)n1	13µM*
CN1C(=O)C(c2ccccc2)CC12CCN(c1ccnc(N)n1)CC2 (stereo not drawn)	-14%
Cc1ccc(-n2c(=O)c3cccnc3n2CC(=O)Nc2cc(Cl)ccc2C)cc1	9%

High-throughput results as filed in PubChem BioAssay.
